Bioassay records as filed in PubChem BioAssay.
aSyn 5UTR act: Activators via SNCA 5'UTR binding, MLPCN; alpha-synuclein 5'UTR reporter, activators screen; activity score, % (tested at 7.5 µM), hits read low; AID 1814, 2009; actives 7.1% (n = 300,000); in the data active means activity score below about -60%
Each line names hits and unclear results; the compound was inactive in the other large screens. A selection follows.

N/C(=N\OC(=O)c1ccc(Cl)cc1Cl)c1cccnc1	aSyn 5UTR act -70.5
O=C(Nc1ccccc1)OCC1CCCO1 (configuration not stated)	aSyn 5UTR act -84
COc1cccc(NC(=O)c2cc3cccc(OC)c3o/c2=N\O)c1	aSyn 5UTR act -81
O=[N+]([O-])c1ccc(N/N=C\c2cccnc2)nc1	aSyn 5UTR act -84.2
O=c1c(Cl)c(Nc2cccc(Cl)c2)cnn1-c1nc2ccccc2s1	aSyn 5UTR act -78
Cc1ccc(-c2ccc(SCC(=O)Nc3nonc3C)nn2)cc1	aSyn 5UTR act -87
C/C(N)=C(/C#N)C(=O)CSc1ccc2c(c1)OCCO2	aSyn 5UTR act -125.3
Cc1nc(N)nc(N)c1CCCc1ccc(Cl)c(Cl)c1	none
COc1ccc(C2C(=O)c3ccccc3C2=O)c(OC)c1	aSyn 5UTR act -265.4
CCOC(=O)c1csc(NC(=O)c2ccccc2)n1	aSyn 5UTR act -157.6
COc1cccc(C(=O)Nc2ccccc2)c1	aSyn 5UTR act -122.5
Cc1cccc(C(=O)Nc2nnc(-c3ccc(C(C)(C)C)cc3)s2)c1	aSyn 5UTR act -102
COc1cccc(C(=O)Nc2cnn(C(C)C)c2)c1	aSyn 5UTR act -113.7
NCCCn1c(C(=O)c2ccc(Cl)cc2)c2ccc([N+](=O)[O-])cc2[n+]1[O-]	none
O=[N+]([O-])c1cccc(/C=N/Nc2ccccn2)c1	aSyn 5UTR act -230
CN1CCN(C(=O)/C=C/c2c(F)cccc2Cl)CC1	aSyn 5UTR act -68
COC(=O)c1ccc(-c2nc3ccc(C)cc3o2)cc1	aSyn 5UTR act -77
O=C(N/N=C/c1ccc(Sc2nc3ccccc3s2)c([N+](=O)[O-])c1)c1ccccn1	aSyn 5UTR act -75
Cc1ccc(NC(=O)Nc2ccc3c(c2)OCO3)c(OC(F)F)c1	aSyn 5UTR act -106
COc1cccc2c1OC1(CCN(C(C)C)CC1)N1N=C(c3cccnc3)CC21 (configuration not stated)	aSyn 5UTR act -78.4
Cc1ccccc1-c1nc(-c2ccccn2)no1	none
O=C(/C=C/c1ccc(O)c([N+](=O)[O-])c1)c1ccc2ccccc2c1	aSyn 5UTR act -124
COc1ccc(-c2nc(SC)n(S(=O)(=O)c3ccccc3)n2)cc1	aSyn 5UTR act -120
COC(=O)c1cccc(NC(=O)NC23CC4CC(CC(C4)C2)C3)c1	aSyn 5UTR act -98.2
O=C(Nc1ccc(Cl)cc1)Nc1ccc(Br)cn1	aSyn 5UTR act -103
O=C(CCC(=O)c1cccs1)c1cccs1	aSyn 5UTR act -68.8
CCOc1cccc(/C=N/NC(=S)Nc2cc(S(=O)(=O)N3CCOCC3)ccc2N2CCOCC2)c1O	none
Cn1c2ccccc2c(=O)c2cc(C#Cc3ccccn3)ccc21	aSyn 5UTR act -127.0
COc1ccc2cc3cc(C(=O)N4CC(C)CC(C)C4)oc3nc2c1 (configuration not stated)	aSyn 5UTR act -125
Cc1ccc(S(=O)(=O)n2nc(-c3ccc(Cl)cc3)nc2NCc2ccco2)cc1	aSyn 5UTR act -96
CCCc1cc(C(=O)NCc2cccs2)no1	aSyn 5UTR act -140.7
C=CCn1c(=S)[nH]c2scc(-c3ccc(C)o3)c2c1=O	aSyn 5UTR act -68.5
Cc1cc(N2CCN(C)CC2)ccc1NC(=O)c1c2c(nc3ccccc13)CCN(Cc1ccccc1)C2	none
Cc1ccc(NC(=S)NCCc2ccccc2)nc1	aSyn 5UTR act -99
Cc1ccc(S(=O)(=O)c2ccc([N+](=O)[O-])cn2)cc1	aSyn 5UTR act -73.0
Cc1ccc2nc(Cl)c(-c3ccccc3)cc2c1	none
O=C(CSc1n[nH]c(-c2ccccn2)n1)Nc1ccccc1	none
Cc1ccn2c(NC3CCCC3)c(-c3cccs3)nc2c1	aSyn 5UTR act -116
Cc1ccc(-c2ccc(SCC(=O)Nc3ccc4c(c3)OCCO4)nn2)cc1	aSyn 5UTR act -98
O=C(CSc1ccc(-c2cccs2)nn1)c1cccs1	aSyn 5UTR act -68
CC(C)CN1C(=O)c2ccc(NC(=O)c3ccccc3F)cc2C1=O	aSyn 5UTR act -144.3
O=C(Nc1ccccc1F)c1ccc(Cn2cc(Cl)cn2)cc1	aSyn 5UTR act -84.2
O=C(Nc1ccc(Cl)cc1Cl)c1csc(-c2cccnc2)n1	aSyn 5UTR act -72
O=[N+]([O-])c1cccc(CSc2nc3ccccc3[nH]2)c1	aSyn 5UTR act -70
CCOc1ccc(/C=N/NC(=O)c2cc3c(OC)cc(OC)c(OC)c3[nH]2)cc1	aSyn 5UTR act -78
Cn1nnc2cc(C(=O)Nc3ccccc3F)ccc21	aSyn 5UTR act -111
O=C(NCc1ccco1)c1ccc2c(c1)C(=O)c1ccccc1-2	aSyn 5UTR act -77
CCCn1nnc(NC(=S)NC(=O)c2cccs2)n1	aSyn 5UTR act -101.9
c1ccc2c(-c3cn4ccccc4n3)c[nH]c2c1	aSyn 5UTR act -281
O=C(NC1CCCCCC1)c1ccc2c(=O)n3c(nc2c1)CCCCC3	aSyn 5UTR act -72.5
O=C(NC1CCCCC1)N1CCc2ccccc21	aSyn 5UTR act -111
CC1CCN(C(=O)c2cc(-c3ccco3)on2)CC1	aSyn 5UTR act -139.9
Cc1ccc(NC(=O)O/N=C/c2ccc(F)cc2)cc1	aSyn 5UTR act -131
CCOC(=O)c1sc2nc(NC(=O)C(C)(C)C)sc2c1C	aSyn 5UTR act -135
COc1ccc(-c2nnc(SCC(=O)c3ccc[nH]3)o2)cc1	aSyn 5UTR act -107
C/C(=N\Nc1nc(-c2ccccc2O)nc2ccccc12)c1ccccc1	aSyn 5UTR act -91
CCCn1nnc(NC(=O)c2ccc(Br)cc2)n1	aSyn 5UTR act -137.1
CCOc1ccc(N/C=C/C(=O)c2ccc(OC)cc2)c([N+](=O)[O-])c1	aSyn 5UTR act -118.2
O=c1cc(NCCc2ccccc2)c2ccccc2o1	aSyn 5UTR act -130
O=C(Cc1ccc(-c2ccccc2)cc1)Nc1ncccc1O	aSyn 5UTR act -97
O=C(Nc1cccc(F)c1)N1CCC(c2ccccc2)CC1	aSyn 5UTR act -109
CCOC(=O)c1c(C)oc2c1c(C(c1cccnc1)N1CCCCC1)c(O)c1ccccc12 (configuration not stated)	aSyn 5UTR act -146
CC(=O)Nc1ccc(Nc2ncnc3c2cnn3-c2ccccc2)cc1	aSyn 5UTR act -110
N/C(=N\OC(=O)c1cccs1)c1cccc([N+](=O)[O-])c1	aSyn 5UTR act -130
Cc1nc(N)sc1C(=O)N/N=C/c1ccccc1[N+](=O)[O-]	aSyn 5UTR act -133
O=C(Nc1ccc2ccccc2c1)c1cc(F)c(F)cc1Cl	aSyn 5UTR act -140
CCN(CC)S(=O)(=O)c1ccc(/C=C/C(=O)Nc2cccc(F)c2)cc1	aSyn 5UTR act -83
COc1ccc(N(C(=O)c2ccco2)S(=O)(=O)c2cc(OC)ccc2OC)cc1	aSyn 5UTR act -113
Cc1cc(C(=O)OCC(=O)Nc2c(F)cccc2F)c(C)n1-c1ccccc1	aSyn 5UTR act -103
CC(C)COCc1ccc(O)c2ncccc12	none
CC(C)C(=O)Nc1cccc(-c2cnc3ccccc3n2)c1	aSyn 5UTR act -115
CC(C)(C)c1ccc(C(=O)O/N=C(\N)c2ccccn2)cc1	none
C=CCNc1ncnc2c1[nH]c1ccc(C)cc12	aSyn 5UTR act -183.9
O=C1C2C3C=CC(C3)C2C(=O)N1/N=C/c1cn(Cc2ccccc2)c2ccccc12 (configuration not stated)	none
CC(=O)Nc1ccc2nc(-c3ccc(Br)o3)[nH]c2c1	aSyn 5UTR act -127
O=C(CSc1nnc2ccc3ccccc3n12)N1CCOCC1	aSyn 5UTR act -94
CCC(=O)c1ccc(OCc2ccc(C(=O)OC)cc2)cc1	aSyn 5UTR act -73
CC(=O)c1ccc(NC(=O)CCOc2cc(C)ccc2C)cc1	aSyn 5UTR act -91
Cc1ccnc(NC(=O)CCc2c[nH]c3ccccc23)c1	aSyn 5UTR act -71
CC(C)n1cnc2cc(NCc3nc4ccccc4n3C)ccc21	aSyn 5UTR act -115
COc1ccccc1/C=C/C(=O)c1ccc(Cl)cc1	aSyn 5UTR act -61.7
